The record followed here is PubChem BioAssay (Tox21).

“And” between values parts separate entries of the source, which are not always exact repeats. Equal entries are not always repeated. Records with an inconclusive call do not appear. The source holds several records for some structures; these can differ, active in one and inactive in another. The source made the active and inactive calls. Unless noted, calls follow the shape of the dose curve; as a rule, active = well fitted curve in the direction sought with a large enough effect in the repeat runs; inconclusive = weak or mixed curves; inactive = no such curve, though single readings can be large; an effect the other way counts as inactive or inconclusive.

Assay [1] is described as follows: qHTS assay to identify small molecule that activate the aryl hydrocarbon receptor (AhR) signaling pathway - cell viability counter screen (AID 743086). Also: nearly all actives have a fitted effect of over 45% in size. Also: potency is read from the fitted curve at half-maximal effect. The gist of the method: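 HepG2-AhR-luc (HG2L7.5c1) cells, 4000/well, were preincubated 5 h at 37C, exposed to compound in qHTS format for 24 hr at 37C, then given CellTiter-Fluor for 30 min; viability was read as fluorescence in the reporter wells.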
In general terms: qHTS replaces the single test concentration by a dilution series.

The target in assay [2] is Peroxisome proliferator-activated receptor gamma (Homo sapiens) (UniProt P37231). Description: qHTS assay to identify small molecule agonists of the peroxisome proliferator-activated receptor gamma (PPARg) signaling pathway (AID 743094; active = well fitted activation curve with a large enough effect in the signal ratio in the repeat runs, not every such curve was filed as active; the % refers to the signal ratio). In a few lines: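 Compounds dissolved in DMSO were added to PPARg UAS-bla HEK293H cells for 17 h at 37C, and reporter expression was quantified by fluorescence intensity after 1 h with LiveBLAzer B/G FRET substrate.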

The target is the same in assay [3]. Description: qHTS assay to identify small molecule antagonists of the peroxisome proliferator-activated receptor gamma (PPARg) signaling pathway (AID 743191; calls by dose curve; also: series mostly up to about 63 µM; nearly all actives have a fitted effect of over 30% in size). The gist of the method:
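GeneBLAzer PPARg UAS-bla HEK293H cells carrying a UAS-driven beta-lactamase reporter were plated at 3000 cells/well, preincubated 5 h at 37C, then given compound for 17 h at 37C; LiveBLAzer B/G FRET substrate was read after 1 h at room temperature.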

Assay [4] in a line: qHTS assay to identify small molecule antagonists of the peroxisome proliferator-activated receptor gamma (PPARg) signaling pathway - cell viability counter screen (AID 743194). Also: nearly all actives have a fitted effect of over 55% in size. Also: potency is read from the fitted curve at half-maximal effect. Particulars: Potency: co-treated with 50 nM rosiglitazone unless noted. The gist of the method: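 PPARg-UAS-bla HEK293H cells were plated, rested 5 h at 37 C, then treated with compounds plus rosiglitazone (50 nM final) for 17 h at 37 C; viability was then read by CellTiter-Glo luminescence after 30 min at room temperature.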

Assay [5] in a line: qHTS assay for small molecule agonists of the antioxidant response element (ARE) signaling pathway - cell viability counter screen (AID 743203; calls by dose curve; also: nearly all actives have a fitted effect of over 55% in size; also: potency is read from the fitted curve at half-maximal effect). The gist of the method: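 Following 16 hrs of compound treatment at 37C, HepG2 cells with an ARE-controlled beta-lactamase gene were lysed with CellTiter-Glo. Luminescence was read after 30 min at room temperature.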
Assay [6] can be described thus: qHTS assay for small molecule activators of the heat shock response signaling pathway - cell viability counter screen (AID 743209). Also: nearly all actives have a fitted effect of over 50% in size. Also: potency is read from the fitted curve at half-maximal effect. The gist of the method:
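Readout: CellTiter-Glo luminescence, 30 min at room temperature. System: HSE-bla HeLa cells, 1500/well, plated overnight. Treatment: compounds in DMSO, 5 h at 37 C.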

The nature of assay [7]: qHTS assay to identify small molecule agonists of the peroxisome proliferator-activated receptor delta (PPARd) signaling pathway - cell viability counter screen (AID 743211). Also: nearly all actives have a fitted effect of over 55% in size. Also: potency is read from the fitted curve at half-maximal effect. The gist of the method:
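PPARd-bla HEK293H cells (UAS-beta-lactamase reporter) were treated with compounds for 17 h at 37 C. Viability was then read in the same wells by CellTiter-Glo luminescence after 30 min at room temperature.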

Assay [8] addresses Aryl hydrocarbon receptor (Homo sapiens) (UniProt P35869). The experiment in a line: qHTS assay to identify small molecule that activate the aryl hydrocarbon receptor (AhR) signaling pathway (AID 743085).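 Also: HG2L7.5c1 human HepG2 liver cells with stably integrated DRE-driven firefly reporter; series mostly up to about 70 µM; nearly all actives have a fitted effect of over 15% in size.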 The gist of the method: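 HepG2 cells (HG2L7.5c1) stably carrying a firefly luciferase reporter driven by 20 dioxin responsive elements were exposed to compound for 24 h at 37C after a 5 h settling period; luminescence rise (ONE-Glo) indicated activation.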

The nature of assay [9]: qHTS assay for small molecule agonists of the antioxidant response element (ARE) signaling pathway (AID 743202; active = well fitted activation curve with a large enough effect in the signal ratio in the repeat runs, not every such curve was filed as active; the % refers to the signal ratio; also: potency is read from the fitted curve at half-maximal effect). In a few lines:
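Read-out: LiveBLAzer B/G FRET substrate fluorescence after 2 h at room temperature, following 16 h compound treatment at 37 C of HepG2 cells carrying an ARE-driven beta-lactamase reporter.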

Assay [10] can be described thus: qHTS assay for small molecule activators of the heat shock response signaling pathway (AID 743210; active = well fitted activation curve with a large enough effect in the signal ratio in the repeat runs, with a control signal flat, not every such curve was filed as active; the % refers to the signal ratio; also: series mostly up to about 63 µM). In a few lines: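 HSE-bla HeLa cells (beta-lactamase reporter under heat shock response elements) were exposed to compounds for 5 h at 37 C, then loaded with LiveBLAzer B/G FRET substrate for 2.5 h at room temperature before fluorescence reading.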

Chain of Peroxisome proliferator-activated receptor gamma (Homo sapiens) (P37231 whole entry, looked up): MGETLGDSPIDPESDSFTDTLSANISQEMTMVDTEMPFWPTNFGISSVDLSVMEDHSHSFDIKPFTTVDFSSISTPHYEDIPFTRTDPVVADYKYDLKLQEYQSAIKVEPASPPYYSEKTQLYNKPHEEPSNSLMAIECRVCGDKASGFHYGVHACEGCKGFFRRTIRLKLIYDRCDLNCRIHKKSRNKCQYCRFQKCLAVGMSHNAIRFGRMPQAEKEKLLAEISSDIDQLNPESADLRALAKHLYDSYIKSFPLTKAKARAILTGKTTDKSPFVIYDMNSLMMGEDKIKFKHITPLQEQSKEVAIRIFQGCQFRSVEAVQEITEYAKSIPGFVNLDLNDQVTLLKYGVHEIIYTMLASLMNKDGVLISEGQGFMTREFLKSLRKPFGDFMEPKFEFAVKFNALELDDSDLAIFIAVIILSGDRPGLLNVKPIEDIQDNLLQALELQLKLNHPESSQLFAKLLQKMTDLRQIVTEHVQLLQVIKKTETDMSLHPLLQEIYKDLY
Chain of Aryl hydrocarbon receptor (Homo sapiens) (P35869 whole entry, looked up): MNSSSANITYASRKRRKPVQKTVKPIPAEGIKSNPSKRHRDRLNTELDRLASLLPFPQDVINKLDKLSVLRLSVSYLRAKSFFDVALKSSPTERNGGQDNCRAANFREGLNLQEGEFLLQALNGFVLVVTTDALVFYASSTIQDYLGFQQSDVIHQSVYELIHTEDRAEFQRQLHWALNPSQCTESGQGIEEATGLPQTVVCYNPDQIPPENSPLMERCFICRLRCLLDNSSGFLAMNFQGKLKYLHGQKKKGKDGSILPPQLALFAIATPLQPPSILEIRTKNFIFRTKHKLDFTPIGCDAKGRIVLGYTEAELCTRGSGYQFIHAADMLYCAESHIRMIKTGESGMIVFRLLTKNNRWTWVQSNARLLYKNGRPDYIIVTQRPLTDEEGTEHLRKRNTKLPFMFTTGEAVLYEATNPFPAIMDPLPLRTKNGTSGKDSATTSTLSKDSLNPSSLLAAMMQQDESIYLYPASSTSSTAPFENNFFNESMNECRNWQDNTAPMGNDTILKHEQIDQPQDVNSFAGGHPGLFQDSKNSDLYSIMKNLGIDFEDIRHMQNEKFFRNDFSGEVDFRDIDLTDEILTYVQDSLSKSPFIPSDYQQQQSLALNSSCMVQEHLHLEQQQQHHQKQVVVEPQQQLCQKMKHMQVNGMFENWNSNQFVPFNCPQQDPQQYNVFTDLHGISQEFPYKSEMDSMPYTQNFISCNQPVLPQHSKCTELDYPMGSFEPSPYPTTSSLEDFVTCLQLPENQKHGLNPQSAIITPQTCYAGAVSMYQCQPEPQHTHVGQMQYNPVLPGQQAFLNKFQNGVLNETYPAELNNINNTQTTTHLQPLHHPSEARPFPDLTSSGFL

Turning to `CC(C)(C)OO`, the Potency result in assay [1], in [2], in assay [3], in assay [4], in assay [5] and in assay [6] was “inactive” each time. Besides, in assay [7], the Potency entry was “inactive”.

Take `O=C(CCl)C(Cl)Cl`: the Potency entry in assay [8] was “inactive”. Moreover, the Potency was 61.7 µM (active) in assay [5] and 17.5 µM (active) in assay [7].

As to `CC1(C)CN=C(NN=C(/C=C/c2ccc(C(F)(F)F)cc2)/C=C/c2ccc(C(F)(F)F)cc2)NC1`, the Potency in assay [1] is 27.3 µM (active); in assay [4], 9.77 µM (active); in [5], 8.63 µM (active); in [6], 24.5 µM (active); in [7], 7.76 µM (active).

As to `ClC1=C(Cl)C2(Cl)C3C(Cl)C(Cl)CC3C1(Cl)C2(Cl)Cl` (configuration not stated), the Potency entry in assay [1] is “inactive”. Besides, the Potency is 24.5 µM (active) in [4]; 61.1 µM (active) in [5]; 21.8 µM (active) and 38.9 µM (active) in [6]; 21.8 µM (active) and 24.5 µM (active) in assay [7].

As for `O=c1oc2ccccc2c(O)c1Cc1c(O)c2ccccc2oc1=O`, the Potency result in assay [4] and in [6] was “inactive” each time. For the same compound, in assay [9], the Potency is 7.5 µM (active).

Consider `CCOCCOC(C)=O`, for which the Potency result in assay [1], in assay [4], in [5], in assay [10] and in [7] was “inactive” each time.

With `CC(=O)OC1(c2ccccc2)CCN(CCc2ccccc2)CC1`, the Potency result in assay [2], in assay [4], in [5], in assay [6] and in assay [10] was “inactive” each time.

With `COC12CC[C@@]3(C[C@@H]1C(C)(O)C(C)(C)C)[C@H]1Cc4ccc(O)c5c4[C@@]3(CCN1CC1CC1)[C@H]2O5` (some centres not stated), the Potency in [1] was 60.7 µM (active); in [7], 48.2 µM (active). Further, in assay [4], the Potency entry is “inactive”.

Regarding `Oc1ccc(C2(c3ccc(O)cc3)CCCCC2)cc1`, the Potency in assay [4] and in assay [7] was 41.3 µM (active) in each case.

For `CCOC(=O)C1(c2ccccc2)CCN(CCC(C#N)(c2ccccc2)c2ccccc2)CC1`, in assay [1], the Potency entry is “inactive and 59.6 µM (active)”. Moreover, the Potency entry in assay [4], in assay [5] and in assay [6] was “inactive” throughout.

Consider `C=CC(=O)OCC(COC(=O)C=C)(COC(=O)C=C)COC(=O)C=C`, for which the Potency in assay [1] was 19.3 µM (active); in assay [4], 6.92 µM (active); in assay [6] it was 2.45 µM (active); in assay [7], 6.92 µM (active).

Consider `COc1ccc(N)cc1N`, for which the Potency was 63.1 µM (active) and inactive in assay [1]; 21 µM (active) in assay [4]; 19.9 µM (active) and 29.4 µM (active) in assay [5]; 8.01 µM (active) in assay [6].

Regarding `Oc1c(Br)c(Br)c(Br)c(Br)c1Br`, the Potency entry in assay [1] and in [6] was “inactive” throughout. For the same compound, the Potency in assay [4] was 49.3 µM (active).

On to `CC(C)CC(C)Nc1ccc(Nc2ccccc2)cc1` (configuration not stated), for which the Potency in assay [1] is 67.4 µM (active); in [4] it was 42.9 µM (active); in assay [6], 54 µM (active); in assay [7], 38.3 µM (active).

As for `O=C(CCCN1CCC2(CC1)C(=O)NCN2c1ccccc1)c1ccc(F)cc1`, the Potency result in [2], in [4], in [6], in assay [10] and in [7] was “inactive” throughout. For the same compound, the Potency in [9] is 2.98 µM (active).

For the compound `CC[C@H](C)[C@H]1O[C@]2(C=C[C@@H]1C)C[C@@H]1C[C@@H](C/C=C(\C)[C@@H](O[C@H]3C[C@H](OC)[C@@H](O[C@H]4C[C@H](OC)[C@@H](O)[C@H](C)O4)[C@H](C)O3)[C@@H](C)/C=C/C=C3\CO[C@@H]4[C@H](O)C(C)=C[C@@H](C(=O)O1)[C@]34O)O2`, the Potency result in assay [1] is “inactive and 11.4 µM (active)”; in assay [4], 9.15 µM (active); in assay [5], 11.4 µM (active); in [6] it was 12.9 µM (active); in [7] it was 11.5 µM (active). In addition, the Potency entry in [10] was “inactive”.

For the compound `C[C@@H]1CC[C@@]2(OC1)O[C@H]1[C@@H](O)[C@H]3[C@@H]4CC[C@H]5C[C@@H](O[C@@H]6O[C@H](CO)[C@H](O[C@@H]7O[C@H](CO)[C@@H](O)[C@H](O[C@@H]8OC[C@@H](O)[C@H](O)[C@H]8O)[C@H]7O[C@@H]7O[C@H](CO)[C@@H](O)[C@H](O[C@@H]8O[C@H](CO)[C@@H](O)[C@H](O)[C@H]8O)[C@H]7O)[C@H](O)[C@H]6O)[C@H](O)C[C@]5(C)[C@H]4CC[C@]3(C)[C@H]1[C@@H]2C`, the Potency in assay [1] was 20.5 µM (active); in [4], 23.2 µM (active); in [6] it was 29.2 µM (active); in assay [7], 5.83 µM (active).

Turning to `COc1cccc2c1C(=O)c1c(O)c3c(c(O)c1C2=O)C[C@@](O)(C(=O)CO)CC3OC1CC(N2CCOC(OC)C2)C(O)C(C)O1` (some centres not stated), in assay [5], the Potency is 9.44 µM (active). Further, the Potency result in [10] and in assay [7] was “inactive” in each case.

Take `CC(C)C1CCC(Cc2ccc(Cl)cc2)C1(O)Cn1cncn1` (configuration not stated): the Potency is 15.2 µM (active) in assay [9] and 54.4 µM (active) in [7]. Moreover, the Potency result in [6] was “inactive”.

With `CCN(CC)C(=S)[S-].CCN(CC)C(=S)[S-].[Zn+2]`, in assay [1], the Potency result was “inactive”. In addition, the Potency was 2.17 µM (active) in [4] and 0.545 µM (active) in assay [7].
